# Test results taken from paper PMC4336329 (PLoS ONE, 2015).
# The campaign covered roughly 310,000 compounds. About 2,200 (0.71%) showed an effect of 50% or more. Effects have a minus sign here. What follows is part of a selection rich in strong results, with near analogues and random picks from the rest.
# Biological target: human ether-à-go-go-related gene (hERG) potassium channel (human, UniProt Q12809)
# Test: primary screen, population patch clamp on CHO cells stably expressing hERG; higher = less effect of the substance
# Sequence of human ether-à-go-go-related gene (hERG) potassium channel (Q12809 whole entry, looked up): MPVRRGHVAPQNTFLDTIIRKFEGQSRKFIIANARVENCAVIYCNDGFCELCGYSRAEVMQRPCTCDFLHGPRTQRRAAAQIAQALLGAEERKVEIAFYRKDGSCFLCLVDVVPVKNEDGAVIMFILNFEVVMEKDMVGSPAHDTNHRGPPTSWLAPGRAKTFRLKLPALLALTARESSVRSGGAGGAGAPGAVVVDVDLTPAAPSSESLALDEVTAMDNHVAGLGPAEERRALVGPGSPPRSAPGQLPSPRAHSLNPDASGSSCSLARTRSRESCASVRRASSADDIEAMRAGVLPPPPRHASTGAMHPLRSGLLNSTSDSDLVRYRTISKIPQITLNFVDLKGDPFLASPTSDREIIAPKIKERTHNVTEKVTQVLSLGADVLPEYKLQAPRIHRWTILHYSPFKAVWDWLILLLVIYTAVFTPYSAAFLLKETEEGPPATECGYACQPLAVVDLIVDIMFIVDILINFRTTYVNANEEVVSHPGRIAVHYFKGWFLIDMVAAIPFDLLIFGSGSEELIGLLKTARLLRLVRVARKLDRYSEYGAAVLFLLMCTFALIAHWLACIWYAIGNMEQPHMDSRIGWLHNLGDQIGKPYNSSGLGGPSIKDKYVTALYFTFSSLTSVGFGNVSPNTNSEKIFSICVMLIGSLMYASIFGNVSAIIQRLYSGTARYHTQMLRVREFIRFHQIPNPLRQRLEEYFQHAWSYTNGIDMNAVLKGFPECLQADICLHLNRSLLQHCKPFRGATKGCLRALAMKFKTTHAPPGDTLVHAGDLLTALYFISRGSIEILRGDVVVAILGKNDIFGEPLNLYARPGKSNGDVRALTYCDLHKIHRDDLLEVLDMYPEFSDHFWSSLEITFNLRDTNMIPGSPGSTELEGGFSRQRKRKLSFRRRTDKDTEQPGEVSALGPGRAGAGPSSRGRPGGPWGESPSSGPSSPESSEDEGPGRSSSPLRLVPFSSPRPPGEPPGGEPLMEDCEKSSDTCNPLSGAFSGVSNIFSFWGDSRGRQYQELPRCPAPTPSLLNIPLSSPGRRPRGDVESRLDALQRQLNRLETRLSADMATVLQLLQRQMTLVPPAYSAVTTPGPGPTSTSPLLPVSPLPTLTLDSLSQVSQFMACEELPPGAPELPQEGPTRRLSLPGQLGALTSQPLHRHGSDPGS
row,SMILES,"hERG current change (%, negative = inhibition) at 1uM"
1,COc1cc(C)ccc1OCc1cc(C(=O)N(C)CCCN2CCOCC2)no1,-7.67%
2,Cc1ccnc(N2C(=O)OC(C)(C)C2(C)O)c1 (stereo not drawn),-0.922%
3,O=C(COc1ccc(Cl)cc1Cl)Nc1nc2n(n1)C(c1ccccc1)CC(=O)N2 (stereo not drawn),1.52%
4,O=C(NCc1ccco1)C(=O)NCC1OCCCN1S(=O)(=O)c1ccc(F)cc1 (stereo not drawn),10%
5,CCn1c(SCc2nc(CC(=O)Nc3ccccc3OC)no2)nnc1-c1cccs1,-19.1%
6,Cc1ccc(S(=O)(=O)N2c3ccccc3-c3c(ssc3=S)C2(C)C)cc1,-1.68%
7,COc1ccc(C)cc1S(=O)(=O)N(CC(=O)N1CCOCC1)c1cc(C)cc(C)c1,-52%
8,O=C(Nc1ncn[nH]1)c1ccc([N+](=O)[O-])cc1[N+](=O)[O-],18.3%
9,CC1(C(=O)N2CCN(c3ccccc3)CC2)CC1(Cl)Cl (stereo not drawn),10.3%
10,O=C(CCN1CCN(C/C=C/c2ccccc2)CC1)Nc1cccc(F)c1,-62.6%
11,CC(=O)Nc1ccc(S(=O)(=O)N2CCC(n3cnc4cc(F)ccc43)CC2)cc1,-26.4%
12,CN1CCN(c2ccc([N+](=O)[O-])cc2C(=O)c2ccc(Cl)cc2)CC1,-24.3%
13,COc1ccc(Cn2cc3c(-c4ccc(F)cc4)nnc-3c3cc(OC)c(OC)cc32)cc1,-75.6%
14,CC1CN(C(=O)CCC(=O)NCc2ccccc2)c2cc(Cl)ccc2O1 (stereo not drawn),0.521%
15,CCCCn1c(=N)n(CC(O)c2ccccc2)c2ccccc21.Cl (stereo not drawn),-36.7%
16,CCOC(=O)C(C)Oc1ccc(C2NC(=O)NC(C)=C2C(C)=O)cc1Br (stereo not drawn),4.32%
17,C[N+]1=C(/C=C/Nc2ccccc2)C(C)(C)c2ccccc21.[O-][Cl+3]([O-])([O-])[O-],-62.8%
18,COc1ccccc1OCC(=O)Nc1ccccc1C(=O)N1CCCC1,5.81%
19,COc1ccc(NC(=O)c2cccn(CC=C(C)C)c2=O)cc1,11.5%
20,CCOc1ccc(C(C)=O)cc1COC(=O)C1=COCCO1,-0.905%
21,Cc1nn(CC(=O)Nc2cccnc2)c(=O)c2ccccc12,-9.14%
22,COc1ccc(CCN(C)CC(O)c2ccccc2)cc1OC.O=C(O)C(=O)O (stereo not drawn),1.76%
23,O=C1C(Cl)=C(N2CCN(Cc3ccccc3)CC2)C(=O)N1c1ccccc1,8.07%
24,CCOc1cc(S(=O)(=O)NC2CC(C)(C)NC(C)(C)C2)ccc1Cl,11.2%
25,CCc1cc2c(=O)n(Cc3ccco3)c(SCC(=O)NC3CCS(=O)(=O)C3)nc2s1 (stereo not drawn),-29.7%
26,CCOc1ccc(CN2CCN(CCCc3ccccc3)C(CCO)C2)cc1 (stereo not drawn),-75.8%

row,SMILES,"hERG current change (%, negative = inhibition) at 1uM"
1,COC(=O)C1=C(C(=O)OC)SC2(S1)C(C(=O)OC)=C(C(=O)OC)SC1=C2c2cccc(C)c2NC1(C)C,-79.1%
2,Clc1ccc2c(N3CCNCC3)ccnc2c1,-15.4%
3,COCCn1c(C)cc(/C=C2\NC(=S)N(C)C2=O)c1C,9.65%
4,CCc1noc(C)c1C(=O)Nc1sc(C(=O)N(C)C)c(C)c1C(=O)OC,-6.16%
5,CC1CCc2c(sc(NC(=O)COC(=O)c3ccccc3NCc3ccco3)c2C#N)C1 (stereo not drawn),12.9%
6,OCC1(Cc2ccccc2)CCCN(C2CCCC2)C1 (stereo not drawn),-3.43%
7,CCOc1ccc(S(=O)(=O)NCC(c2ccc3c(c2)OCO3)N2CCN(C)CC2)cc1 (stereo not drawn),-3.34%
8,COc1ccc(N2CCN(C(=O)/C=C/c3ccco3)CC2)cc1,6.52%
9,CCCCNC(=O)c1cc2c(=O)n3cccc(C)c3nc2n(CCN2CCOCC2)c1=N,-92.4%
10,COc1cc(NC(=O)C/C(C)=N/NC(=O)C2CCCCC2)c(OC)cc1Cl,14.8%
11,Cc1csc2nc(CSc3nc4ccccc4o3)c(Br)n12,15.9%
12,CC(C)C(=O)NC(NC(=S)Nc1ccc(S(N)(=O)=O)cc1)C(Cl)(Cl)Cl (stereo not drawn),12.7%
13,O=C(N/C(=C/c1ccc([N+](=O)[O-])cc1)C(=O)N1CCOCC1)c1ccco1,-34.6%
14,Cc1ccc(S(=O)(=O)N(C)N=O)cc1,19.1%
15,CCOC(=O)C1(CCOc2ccccc2)CCN(Cc2ccc(C(=O)OC)cc2)CC1,-15.5%
16,O=[N+]([O-])c1ccc(N2CCN(CC3CCCCC3)CC2)cc1,-23%
17,Cl.O=C(c1ccco1)N1CCN(CCOc2ccc(F)cc2)CC1,-0.809%
18,CCOc1cc(/C=C2\C(=O)ON=C2c2ccccc2)cc(Br)c1O,10.4%
19,COc1ccc(C(=O)NC2CC2)cc1OC1CCN(Cc2ccccc2)CC1,-82.9%
20,OC(COC(c1ccccc1)c1ccccc1)CN1CCCCC1 (stereo not drawn),-18.5%
21,COc1ccc(C(=O)Oc2cc(C)c(CN3CCOCC3)cc2C)cc1OC,-1.52%
22,COc1cccc(NC(=O)CN2CCN(CC(=O)Nc3ccccc3Cl)CC2)c1,-21.1%
23,O=C(CCCC(=O)NCC1CCCO1)NCC1CCCO1 (stereo not drawn),3.68%
24,O=C1CC2(CCN(C(=O)COc3ccc(F)cc3)CC2)Oc2ccccc21,-17%
25,CC1(C)CN(c2ccc(C(=O)c3ccccc3)cc2)C1=O,6.95%
